Compounds without any hit were thinned out: in the full panel of roughly 83,000, 20% have a hit.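 The endpoint reported here, percent growth, reads 100 for growth as untreated, 0 for no net growth and -100 for all cells dead.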 Values without a mark were called inactive. The source made the active and inactive calls. Rule for the calls: active = growth percent below 10; inactive = the rest.
How the values were obtained:
Experiment in all cases: NCI-60 one-dose screen, 48 h (100 = growth as untreated, 0 = no growth, -100 = all killed)
Conditions in all cases: 10 µM unless noted
NCI-H23 lung = test system: NCI-H23 lung
NCI-H226 lung = test system: NCI-H226 lung
NCI-H322M lung = test system: NCI-H322M lung
HOP-62 NSCLC = test system: HOP-62 NSCLC
NCI-H460 lung = test system: NCI-H460 lung
HOP-92 NSCLC = test system: HOP-92 NSCLC
NCI-H522 lung = test system: NCI-H522 lung
A549/ATCC NSCLC = test system: A549/ATCC NSCLC
786-0 renal = test system: 786-0 renal
COLO 205 colon = test system: COLO 205 colon

| SMILES | growth (NCI-H23 lung) | growth (NCI-H226 lung) | growth (NCI-H322M lung) | growth (HOP-62 NSCLC) | growth (NCI-H460 lung) | growth (HOP-92 NSCLC) | growth (NCI-H522 lung) | growth (A549/ATCC NSCLC) | growth (786-0 renal) | growth (COLO 205 colon) |
| --- | --- | --- | --- | --- | --- | --- | --- | --- | --- | --- |
| Brc1cccc(-c2cc(-c3ccc4nccnc4c3)[nH]n2)c1 | 46.5% [25 µM] | 22.4% [25 µM] | 50.5% [25 µM] | 30.1% [25 µM] | 4.81% [25 µM] (active) | 55.5% [25 µM] | -5.69% [25 µM] (active) | 31.2% [25 µM] | 35.1% [25 µM] | -24.7% [25 µM] (active) |
| O=C1c2c(Cl)c(Cl)c(Cl)c(Cl)c2C(=O)C2(Cl)CC=CCC12Cl (stereo not drawn) | 10% | 73% | 72.6% | -90.2% (active) | 50.3% | -58.1% (active) | -80.7% (active) | 74.1% | 0.0645% (active) | -77.3% (active) |
| Cn1ncc2c(Sc3ccc(Cl)cc3)ncnc21 | 93.6% | 108% | 86.5% | 111% | 92.9% | 25.8% | 21.4% | 93.1% | 98.8% | 90.8% |
| CN(C)c1ncnc2c1ccn2C1OC(CO)C(O)C1O (stereo not drawn) | 54.5% | 72.7% | 3.23% (active) | 50.8% | 45.6% | -6.76% (active) | 90.9% | 61.4% | 34.8% | 54.3% |
| CCN1C(=O)N(CC)C2C1NN=c1s/c(=C\c3cccnc3)c(=O)n12 (stereo not drawn) | 44.5% | 49.7% | 47.3% | 53.4% | 7.97% (active) | 101% | 8.92% (active) | 27% | 41.7% | 12.3% |
| C=C1CCC2C3(C)COC(C)(C)OC3CCC2(C)C1C/C=C1/C(=O)OCC1Oc1ccccc1OC (stereo not drawn) | 92.2% | 79.7% | 96.6% | 105% | 102% | 116% | 17.5% | 97.7% | 99.9% | 102% |
| COc1ccc(/C=C(\C#N)c2cc(OC)c3c(c2)OCO3)cc1 | 37.5% | 26.7% | 44% | 35.8% | 5.33% (active) | 43.6% | -8.84% (active) | 15.4% | 20% | -41% (active) |
| COc1ccc(C2NN=C3c4ccccc4CCC32)cc1 (stereo not drawn) | 67.7% | 73.5% | 104% | 67.3% | 56.3% | 67.5% | 47.2% | 68.1% | 91.3% | 78.4% |
| CCOC(=O)CC(=O)OC | 106% | 101% | 111% | 102% | 101% | 96.4% | 90.2% | 101% | 101% | 101% |
| COc1ccc(C2C(C#N)=C(N)Oc3c2ccc2ccccc32)cc1 (stereo not drawn) | 52.8% | 39.4% | 67.8% | 37.3% | 14.6% | 48.4% | 3.93% (active) | 57.1% | 73.1% | 91.1% |
| ClC(Cl)c1nc(-c2cccnc2)n2nc(-c3ccccc3)cc2n1 | -39.3% (active) | 66.2% | 46.2% | 5.17% (active) | -32.5% (active) | -0.78% (active) | -20.3% (active) | -16.8% (active) | 82.3% | -52.6% (active) |
| S=C1CC(=S)NC(=S)N1 | 103% | 103% | 124% | 104% | 102% | 102% | 101% | 111% | 106% | 100% |
| Cc1cc(N/N=C/c2nc(-c3ccc(Br)cc3)oc2C)c2cc(Cl)ccc2n1 | 101% | 84.7% | 91.9% | 107% | 12.8% | 72% | 76.5% | 65.5% | 34.1% | 104% |
| Cc1[nH]c2ccc(F)cc2c1CCNC(=O)C1CCN(C(=O)c2ccccc2)CC1 | 99.3% [25 µM] | 83.7% [25 µM] | 86.3% [25 µM] | 84.6% [25 µM] | 101% [25 µM] | 4.45% [25 µM] (active) | 89.3% [25 µM] | 96.6% [25 µM] | 88.9% [25 µM] | 90.9% [25 µM] |
| Cc1cc(C)n(-c2nnc3n2N=C(c2ccc(-c4ccccc4)cc2)CS3)n1 | 75.7% | 68.4% | 71.1% | 54.7% | 45.1% | -2.12% (active) | 29.2% | 31.5% | 59.9% | 39.8% |
| OCc1ncc(-c2ccccc2)s1 | 93.1% | 125% | 173% | 96.9% | 102% | 91.3% | 97.5% | 110% | 60% | 114% |
| CCOC(=O)c1c(/N=C2\SC(=O)/C(=C\C(=O)OC)N2NC)sc2c1CCN(C(=O)OCC)C2 | 96.4% | 99% | 97.8% | 99.2% | 101% | 90.6% | 94.7% | 98.8% |  | 109% |
| O=C(N/N=C/C=C\c1ccccc1)C(=O)N/N=C/C=C/c1ccccc1 | 103% | 111% | 123% | 107% | 117% | 115% | 124% | 109% | 104% | 122% |
| S=C(S)NCCc1c[nH]c2ccccc12 | 99% | 66.5% | 99.9% | 106% | 103% | 99.2% | 79.8% | 99.4% | 100% | 125% |
| CCOC(=O)c1ccc2c(c1)nc(-c1ccc(OCc3ccccc3)c(OC)c1)n2-c1cc(C(C)(C)C)[nH]n1 | 88.1% | 91.6% | 92.8% | 91.4% | 74.9% | 93.5% | 67.8% | 59.3% | 98.7% | 67.4% |
| CCO/C=N/C1=C(C#N)C(c2ccc(Cl)cc2)c2c(c3ccc(C)cc3[nH]c2=O)O1 (stereo not drawn) | 85.4% | 78.9% | 88% | 70.7% | 95% | 50.7% | 74.2% | 90.2% |  | 96.1% |
| O=C(NNC(=S)Nc1ccccc1)c1cc2ccc1CCc1ccc(cc1)CC2 | 74.8% | 78.9% | 77.7% | 64.7% | 36.9% | 48.8% | 76% | 59.2% |  | 77% |
| S=c1[nH]nc(-c2cc3ccc2CCc2ccc(cc2)CC3)n1-c1ccccc1 | 98% | 107% | 96.4% | 106% | 99.6% | 98.4% | 87.3% | 93.1% |  | 106% |
| C=CCn1cc(-c2nc3ccccc3s2)c2cc(-c3ccc4c5c(cccc35)C(=O)N(CCN3CCNCC3)C4=O)ccc21 | 86.3% | 63.9% | 97.5% | 82.7% | 89% | 72.1% | 92.4% | 85% |  | 107% |
| CCCCOc1ccc(/C=C2/SC(N3CCOCC3)=NC2=O)cc1OCC | 98.6% | 92% | 94.3% | 104% | 99.5% | 70.7% | 75% | 96% |  | 113% |
| O=[N+]([O-])c1ccc(C(c2ccccc2)c2ccccc2)cc1 | 89.6% | 100% | 78% | 102% | 94% | 85.9% | 87% | 91.5% | 99.4% | 92.6% |
| CCO/C=N/C1=C(C#N)C(c2ccc(Cl)cc2)c2c(c3ccccc3n(C)c2=O)O1 (stereo not drawn) | 80.3% | 91.3% | 85.9% | 64.6% | 79.9% | 79.2% | 58.7% | 63.4% |  | 71.5% |
| Cc1nc2cncc(C#Cc3cncc(C(=O)Nc4ccc(CN5CCN(C)CC5)c(C(F)(F)F)c4)c3)c2nc1C | 7.45% (active) | -28.7% (active) | 8.94% (active) | -17.4% (active) | 13.9% | -40.5% (active) | 10.2% | 31% | 29.6% | -12.3% (active) |
